# Experimental data reported in ChEMBL document CHEMBL1961873, “Compounds: GSK PKIS; Assays: Nanosyn kinase panel” (2012).
# Columns and labels:
# [1] = target: Sphingosine kinase 1 (Homo sapiens) (UniProt Q9NYA1); details: at 1 µM;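 also: mean SPHK1 inhibition value reported from the GSK PKIS kinase panel screen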
# [2] = target: T1, Sphingosine kinase 2 (Homo sapiens) (UniProt Q9NRA0); details: at 0.1 µM
# T1 sequence (whole entry): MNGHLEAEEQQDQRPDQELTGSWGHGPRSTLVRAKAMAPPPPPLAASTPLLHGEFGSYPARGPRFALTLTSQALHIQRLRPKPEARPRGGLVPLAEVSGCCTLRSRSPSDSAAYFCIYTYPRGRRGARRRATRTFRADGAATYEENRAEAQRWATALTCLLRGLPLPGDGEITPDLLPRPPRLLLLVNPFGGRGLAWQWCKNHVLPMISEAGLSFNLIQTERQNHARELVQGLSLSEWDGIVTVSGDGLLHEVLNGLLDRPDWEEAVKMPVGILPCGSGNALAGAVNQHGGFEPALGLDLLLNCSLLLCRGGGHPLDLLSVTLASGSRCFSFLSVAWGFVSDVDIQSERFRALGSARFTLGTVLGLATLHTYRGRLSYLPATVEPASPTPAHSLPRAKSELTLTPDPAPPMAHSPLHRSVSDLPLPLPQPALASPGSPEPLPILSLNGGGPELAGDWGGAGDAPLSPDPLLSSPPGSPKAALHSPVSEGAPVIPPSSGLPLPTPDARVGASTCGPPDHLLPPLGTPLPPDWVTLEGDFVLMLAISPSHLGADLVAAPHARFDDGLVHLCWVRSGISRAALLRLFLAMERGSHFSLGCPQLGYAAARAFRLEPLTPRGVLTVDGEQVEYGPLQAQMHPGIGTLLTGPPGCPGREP
# [3] = target: T1, Sphingosine kinase 2 (Homo sapiens); details: at 1 µM
# [4] = target: Casein kinase II subunit alpha (Homo sapiens) (UniProt P68400); details: at 0.1 µM
# Casein kinase II subunit alpha (Homo sapiens), sequence (P68400 whole entry, looked up): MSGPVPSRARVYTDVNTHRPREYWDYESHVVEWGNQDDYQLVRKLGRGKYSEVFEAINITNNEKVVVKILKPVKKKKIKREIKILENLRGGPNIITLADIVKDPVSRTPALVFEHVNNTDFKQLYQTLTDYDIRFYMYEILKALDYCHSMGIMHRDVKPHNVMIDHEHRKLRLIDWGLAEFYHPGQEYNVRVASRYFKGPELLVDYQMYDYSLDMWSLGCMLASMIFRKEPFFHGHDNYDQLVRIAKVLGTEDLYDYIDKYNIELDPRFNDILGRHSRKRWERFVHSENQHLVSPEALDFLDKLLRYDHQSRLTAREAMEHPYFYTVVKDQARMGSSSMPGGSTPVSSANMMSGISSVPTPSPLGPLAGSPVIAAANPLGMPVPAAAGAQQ
# [5] = target: Casein kinase II subunit alpha (Homo sapiens) (UniProt P68400); details: at 1 µM
# [6] = target: T2, Inhibitor of nuclear factor kappa-B kinase subunit alpha (Homo sapiens) (UniProt O15111); details: at 0.1 µM
# T2 sequence (whole entry): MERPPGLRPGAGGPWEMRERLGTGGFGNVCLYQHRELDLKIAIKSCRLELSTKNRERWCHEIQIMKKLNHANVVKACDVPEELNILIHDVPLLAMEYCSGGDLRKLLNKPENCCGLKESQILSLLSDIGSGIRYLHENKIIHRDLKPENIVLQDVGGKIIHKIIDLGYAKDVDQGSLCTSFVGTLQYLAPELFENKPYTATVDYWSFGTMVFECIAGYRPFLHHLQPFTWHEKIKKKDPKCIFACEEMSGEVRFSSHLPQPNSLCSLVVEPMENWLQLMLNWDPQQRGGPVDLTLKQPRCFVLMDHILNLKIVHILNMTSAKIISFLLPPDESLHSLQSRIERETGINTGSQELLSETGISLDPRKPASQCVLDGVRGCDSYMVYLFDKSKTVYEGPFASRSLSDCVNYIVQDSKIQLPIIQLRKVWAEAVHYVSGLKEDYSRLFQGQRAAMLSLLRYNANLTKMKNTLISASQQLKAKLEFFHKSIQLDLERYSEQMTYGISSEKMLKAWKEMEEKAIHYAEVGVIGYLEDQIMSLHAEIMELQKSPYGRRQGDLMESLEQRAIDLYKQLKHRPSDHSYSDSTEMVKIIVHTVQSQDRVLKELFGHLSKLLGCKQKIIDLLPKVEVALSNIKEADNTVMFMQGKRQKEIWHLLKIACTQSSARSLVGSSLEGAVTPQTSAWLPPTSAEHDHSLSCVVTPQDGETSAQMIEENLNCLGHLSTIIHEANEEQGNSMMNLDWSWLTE
# [7] = target: T2, Inhibitor of nuclear factor kappa-B kinase subunit alpha (Homo sapiens); details: at 1 µM
# [8] = target: T3, Inhibitor of nuclear factor kappa-B kinase subunit beta (Homo sapiens) (UniProt O14920); details: at 0.1 µM
# T3 sequence (whole entry): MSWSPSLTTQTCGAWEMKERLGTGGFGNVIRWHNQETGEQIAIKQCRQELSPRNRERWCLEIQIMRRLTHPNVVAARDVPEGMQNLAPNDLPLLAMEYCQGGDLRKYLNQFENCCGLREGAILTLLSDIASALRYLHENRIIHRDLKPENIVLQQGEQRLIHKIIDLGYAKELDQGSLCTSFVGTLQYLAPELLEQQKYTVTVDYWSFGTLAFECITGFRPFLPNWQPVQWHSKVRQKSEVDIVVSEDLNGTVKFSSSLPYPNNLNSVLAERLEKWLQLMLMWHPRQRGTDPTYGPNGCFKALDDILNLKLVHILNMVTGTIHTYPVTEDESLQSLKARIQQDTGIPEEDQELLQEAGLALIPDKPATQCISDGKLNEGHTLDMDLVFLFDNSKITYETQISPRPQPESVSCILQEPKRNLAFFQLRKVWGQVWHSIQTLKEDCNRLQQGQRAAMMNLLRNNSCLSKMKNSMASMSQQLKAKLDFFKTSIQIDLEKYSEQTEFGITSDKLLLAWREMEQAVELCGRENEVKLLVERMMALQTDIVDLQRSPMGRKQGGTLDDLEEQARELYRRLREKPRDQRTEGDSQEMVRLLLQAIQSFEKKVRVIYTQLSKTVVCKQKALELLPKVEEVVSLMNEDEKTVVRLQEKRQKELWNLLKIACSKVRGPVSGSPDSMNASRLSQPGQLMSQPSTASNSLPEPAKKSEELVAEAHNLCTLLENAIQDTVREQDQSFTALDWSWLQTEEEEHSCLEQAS
# [9] = target: T3, Inhibitor of nuclear factor kappa-B kinase subunit beta (Homo sapiens); details: at 1 µM
# [10] = target: T4, Inhibitor of nuclear factor kappa-B kinase subunit epsilon (Homo sapiens) (UniProt Q14164); details: at 0.1 µM
# T4 sequence (whole entry): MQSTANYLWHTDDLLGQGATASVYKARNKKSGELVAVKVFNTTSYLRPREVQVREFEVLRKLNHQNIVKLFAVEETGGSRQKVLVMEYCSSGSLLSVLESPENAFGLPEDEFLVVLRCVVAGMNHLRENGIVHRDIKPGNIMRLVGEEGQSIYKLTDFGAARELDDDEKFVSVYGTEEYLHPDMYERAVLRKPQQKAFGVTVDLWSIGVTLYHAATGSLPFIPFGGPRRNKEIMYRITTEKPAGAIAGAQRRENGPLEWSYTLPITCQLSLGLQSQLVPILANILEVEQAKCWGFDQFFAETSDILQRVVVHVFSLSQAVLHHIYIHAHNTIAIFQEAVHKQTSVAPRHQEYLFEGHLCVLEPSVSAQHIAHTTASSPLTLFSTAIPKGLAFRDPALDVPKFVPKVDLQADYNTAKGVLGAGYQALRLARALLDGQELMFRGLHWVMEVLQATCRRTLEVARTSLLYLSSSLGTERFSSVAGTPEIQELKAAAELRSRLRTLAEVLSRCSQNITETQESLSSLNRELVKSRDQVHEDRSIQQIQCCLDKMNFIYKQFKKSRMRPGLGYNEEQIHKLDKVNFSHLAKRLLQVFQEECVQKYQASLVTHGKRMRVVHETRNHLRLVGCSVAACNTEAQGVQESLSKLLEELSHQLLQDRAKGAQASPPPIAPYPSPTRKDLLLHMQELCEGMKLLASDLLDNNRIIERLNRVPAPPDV
# [11] = target: T4, Inhibitor of nuclear factor kappa-B kinase subunit epsilon (Homo sapiens); details: at 1 µM
# [12] = target: T5, Serine/threonine-protein kinase Nek1 (Homo sapiens) (UniProt Q96PY6); details: at 0.1 µM
# T5 sequence (whole entry): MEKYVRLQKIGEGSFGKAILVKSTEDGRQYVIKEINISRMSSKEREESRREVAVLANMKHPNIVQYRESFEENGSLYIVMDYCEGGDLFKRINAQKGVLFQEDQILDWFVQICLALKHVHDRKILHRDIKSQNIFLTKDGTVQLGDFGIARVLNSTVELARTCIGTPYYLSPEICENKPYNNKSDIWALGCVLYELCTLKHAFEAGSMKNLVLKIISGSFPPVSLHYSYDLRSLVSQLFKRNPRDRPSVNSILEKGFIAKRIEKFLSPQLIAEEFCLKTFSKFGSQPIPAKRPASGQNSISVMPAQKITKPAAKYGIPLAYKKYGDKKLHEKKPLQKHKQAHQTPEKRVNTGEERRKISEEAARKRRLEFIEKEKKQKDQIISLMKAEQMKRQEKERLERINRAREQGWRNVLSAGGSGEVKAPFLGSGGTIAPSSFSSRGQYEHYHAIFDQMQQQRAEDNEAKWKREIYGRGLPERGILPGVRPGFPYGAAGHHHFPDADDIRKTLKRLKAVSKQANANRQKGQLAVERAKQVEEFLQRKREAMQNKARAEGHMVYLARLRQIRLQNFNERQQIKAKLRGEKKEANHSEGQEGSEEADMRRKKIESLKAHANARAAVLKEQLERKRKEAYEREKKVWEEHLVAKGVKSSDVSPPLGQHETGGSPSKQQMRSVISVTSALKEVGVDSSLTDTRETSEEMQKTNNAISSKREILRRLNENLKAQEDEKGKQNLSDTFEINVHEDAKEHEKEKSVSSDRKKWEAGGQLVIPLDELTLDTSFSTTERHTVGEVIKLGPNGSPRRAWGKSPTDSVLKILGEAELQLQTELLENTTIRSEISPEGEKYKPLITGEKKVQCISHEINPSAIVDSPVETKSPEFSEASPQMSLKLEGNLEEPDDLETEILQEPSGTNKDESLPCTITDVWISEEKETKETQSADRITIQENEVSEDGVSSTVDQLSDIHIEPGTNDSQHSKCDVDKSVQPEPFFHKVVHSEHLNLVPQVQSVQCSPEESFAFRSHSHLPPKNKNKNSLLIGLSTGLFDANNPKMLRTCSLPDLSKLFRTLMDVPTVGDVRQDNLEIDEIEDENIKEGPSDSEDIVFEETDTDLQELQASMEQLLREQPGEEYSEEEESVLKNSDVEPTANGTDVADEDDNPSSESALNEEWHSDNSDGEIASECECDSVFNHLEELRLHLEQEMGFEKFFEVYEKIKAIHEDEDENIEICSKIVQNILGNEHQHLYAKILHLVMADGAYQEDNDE
# [13] = target: T5, Serine/threonine-protein kinase Nek1 (Homo sapiens); details: at 1 µM
# [14] = target: T6, Serine/threonine-protein kinase Nek2 (Homo sapiens) (UniProt P51955); details: at 0.1 µM
# T6 sequence (whole entry): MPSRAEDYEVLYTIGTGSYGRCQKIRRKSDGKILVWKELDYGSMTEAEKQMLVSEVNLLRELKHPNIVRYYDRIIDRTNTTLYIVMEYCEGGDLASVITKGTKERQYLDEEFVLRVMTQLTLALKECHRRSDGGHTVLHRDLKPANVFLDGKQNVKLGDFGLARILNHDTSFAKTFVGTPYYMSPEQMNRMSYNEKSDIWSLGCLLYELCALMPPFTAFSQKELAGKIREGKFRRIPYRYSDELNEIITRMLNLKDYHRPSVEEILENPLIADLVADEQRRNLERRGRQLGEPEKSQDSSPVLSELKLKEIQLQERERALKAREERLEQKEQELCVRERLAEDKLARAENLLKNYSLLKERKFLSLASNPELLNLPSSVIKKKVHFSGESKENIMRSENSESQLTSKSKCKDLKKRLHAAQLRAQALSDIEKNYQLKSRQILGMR
# [15] = target: T6, Serine/threonine-protein kinase Nek2 (Homo sapiens); details: at 1 µM
# [16] = target: Serine/threonine-protein kinase Nek6 (Homo sapiens) (UniProt Q9HC98); details: at 0.1 µM
# Serine/threonine-protein kinase Nek6 (Homo sapiens), sequence (Q9HC98 whole entry): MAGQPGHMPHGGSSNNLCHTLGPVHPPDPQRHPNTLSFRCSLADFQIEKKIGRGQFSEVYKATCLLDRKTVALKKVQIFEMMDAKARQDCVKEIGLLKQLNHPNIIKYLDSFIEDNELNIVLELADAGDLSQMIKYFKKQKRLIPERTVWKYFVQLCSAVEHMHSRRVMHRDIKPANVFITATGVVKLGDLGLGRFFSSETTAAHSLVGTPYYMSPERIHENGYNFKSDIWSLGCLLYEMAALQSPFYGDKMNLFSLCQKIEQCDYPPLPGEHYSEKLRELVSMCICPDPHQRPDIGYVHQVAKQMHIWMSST
# [17] = target: Serine/threonine-protein kinase Nek6 (Homo sapiens) (UniProt Q9HC98); details: at 1 µM
# [18] = target: Serine/threonine-protein kinase Nek7 (Homo sapiens) (UniProt Q8TDX7); details: at 0.1 µM
# Serine/threonine-protein kinase Nek7 (Homo sapiens), sequence (Q8TDX7 whole entry, looked up): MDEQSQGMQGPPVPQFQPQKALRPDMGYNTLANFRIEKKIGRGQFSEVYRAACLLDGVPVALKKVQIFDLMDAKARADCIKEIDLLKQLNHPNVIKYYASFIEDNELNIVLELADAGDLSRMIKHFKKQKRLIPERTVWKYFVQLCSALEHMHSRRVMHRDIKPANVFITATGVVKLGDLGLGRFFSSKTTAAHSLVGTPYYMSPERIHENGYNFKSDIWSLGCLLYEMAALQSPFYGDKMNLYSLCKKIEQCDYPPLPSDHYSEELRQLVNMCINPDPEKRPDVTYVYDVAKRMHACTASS
# [19] = target: Serine/threonine-protein kinase Nek7 (Homo sapiens) (UniProt Q8TDX7); details: at 1 µM
# [20] = target: T7, Serine/threonine-protein kinase Nek9 (Homo sapiens) (UniProt Q8TD19); details: at 0.1 µM;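 also: reported value is the mean percent inhibition of NEK9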
# T7 sequence (whole entry): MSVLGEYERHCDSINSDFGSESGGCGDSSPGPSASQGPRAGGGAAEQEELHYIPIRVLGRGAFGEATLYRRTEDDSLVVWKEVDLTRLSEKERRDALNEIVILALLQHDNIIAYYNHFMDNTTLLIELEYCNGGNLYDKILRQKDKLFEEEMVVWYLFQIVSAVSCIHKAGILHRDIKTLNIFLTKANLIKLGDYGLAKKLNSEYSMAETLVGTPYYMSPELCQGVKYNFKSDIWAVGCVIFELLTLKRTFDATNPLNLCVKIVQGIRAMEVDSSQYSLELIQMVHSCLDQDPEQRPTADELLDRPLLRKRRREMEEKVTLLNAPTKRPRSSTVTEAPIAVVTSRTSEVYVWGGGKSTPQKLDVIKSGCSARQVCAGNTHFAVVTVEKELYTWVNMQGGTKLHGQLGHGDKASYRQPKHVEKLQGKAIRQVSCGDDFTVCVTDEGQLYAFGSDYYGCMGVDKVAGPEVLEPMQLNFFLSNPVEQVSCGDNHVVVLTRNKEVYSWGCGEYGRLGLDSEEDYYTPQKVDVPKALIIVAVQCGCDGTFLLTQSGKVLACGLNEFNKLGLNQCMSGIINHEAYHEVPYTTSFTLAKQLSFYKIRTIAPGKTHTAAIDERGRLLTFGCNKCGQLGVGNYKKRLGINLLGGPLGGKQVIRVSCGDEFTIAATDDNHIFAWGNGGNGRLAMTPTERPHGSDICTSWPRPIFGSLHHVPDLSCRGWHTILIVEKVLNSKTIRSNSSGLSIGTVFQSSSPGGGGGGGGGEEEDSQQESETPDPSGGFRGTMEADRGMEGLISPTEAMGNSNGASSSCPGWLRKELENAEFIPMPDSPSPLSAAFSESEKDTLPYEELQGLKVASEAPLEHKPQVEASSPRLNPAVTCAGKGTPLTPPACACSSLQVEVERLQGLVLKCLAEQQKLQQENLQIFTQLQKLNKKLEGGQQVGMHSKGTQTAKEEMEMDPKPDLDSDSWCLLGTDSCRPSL
# Sphingosine kinase 1 (Homo sapiens), sequence (Q9NYA1 whole entry): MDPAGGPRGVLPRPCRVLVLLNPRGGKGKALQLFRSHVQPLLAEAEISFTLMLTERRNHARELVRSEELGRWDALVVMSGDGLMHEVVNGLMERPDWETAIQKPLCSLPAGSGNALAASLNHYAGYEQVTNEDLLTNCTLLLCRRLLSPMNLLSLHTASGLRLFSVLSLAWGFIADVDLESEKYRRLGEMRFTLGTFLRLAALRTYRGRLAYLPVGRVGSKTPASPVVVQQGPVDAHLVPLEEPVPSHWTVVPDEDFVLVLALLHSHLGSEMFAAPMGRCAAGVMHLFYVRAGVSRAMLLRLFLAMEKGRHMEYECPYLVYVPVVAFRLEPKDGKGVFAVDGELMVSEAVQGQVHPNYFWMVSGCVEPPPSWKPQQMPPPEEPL
compound,measurement,setting,value
Cc1cc(O)cc(C)c1/C=C/c1cncc(-c2nn[nH]n2)c1,inhibition,[1],-1.54%
same,inhibition,[2],1.53%
same,inhibition,[3],-0.11%
same,inhibition,[4],2.01%
same,inhibition,[5],6.14%
same,inhibition,[6],4.82%
same,inhibition,[7],4%
same,inhibition,[8],5.96%
same,inhibition,[9],4.65%
same,inhibition,[10],5.04%
same,inhibition,[11],4.14%
same,inhibition,[12],3.13%
same,inhibition,[13],3.26%
same,inhibition,[14],5.36%
same,inhibition,[15],4.88%
same,inhibition,[16],1.26%
same,inhibition,[17],1.3%
same,inhibition,[18],4.96%
same,inhibition,[19],4.04%
same,inhibition,[20],4.65%
